# Inconclusive results are not listed. Values without a mark were called inactive. Calls of active or inactive are those of the source. Calls follow the shape of the dose curve; as a rule, active = well fitted inhibition curve with a large enough effect; inconclusive = small, poorly fitted or top-dose-only effect; inactive = flat fitted curve, though single readings scatter.
# Assay: P-glycoprotein substrates identified in KB-8-5-11 adenocarcinoma cell line, qHTS therapeutic library screen (AID 1346987); also: nearly all actives have a fitted effect of over 65% in size
# Conditions: KB-8-5-11 (P-gp overexpressing) viability, CellTiter-Glo, 72 h; series mostly up to 44.5 µM; activity change, negative = cytotoxicity: at the top concentration
# Outline: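 Steps: plate 500 KB-8-5-11 cells/well in DMEM + 10% FCS (colchicine removed); pin compounds in dose-response; incubate 72 h, 37 degree C, 5% CO2; add CellTiter-Glo, 5 min; read luminescence.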
# % is scaled to controls: 0 for no effect and ±100 for the full control effect.
SMILES,outcome,"activity change, negative = cytotoxicity"
C=CC1C(O[C@@H]2O[C@H](CO)[C@@H](O)[C@H](O)[C@H]2O)OC=C(C(=O)OC)C1Cc1nccc2c1[nH]c1ccccc12 (stereo partly drawn),inactive [at 17.3 µM],–
C=C1CC[C@H]2[C@@](C)(CCC(O)[C@@]2(C)CO)[C@@H]1C/C=C(/C(=O)O)C(O)CO (stereo partly drawn),–,7.13%
CC1(C)CCCC2(C)C3=C(C(=O)OC3O)C(O)CC12 (stereo not drawn),inactive,–
C[C@@H]1CC[C@]2(C)C3(C)CC[C@@]2(OC3=O)[C@@]12C[C@H](c1ccoc1)OC2=O,–,8.46%
Cc1coc2c1CC1OC1(C)CCC1OC1(C)C2 (stereo not drawn),inactive,–
CC(C)(O)CNc1nc(Nc2ccnc(C(F)(F)F)c2)nc(-c2cccc(C(F)(F)F)n2)n1,–,-17.9% [at 17.3 µM]
CC1(C)CC[C@]2(C(=O)O[C@@H]3O[C@H](CO)[C@@H](O)[C@H](O)[C@H]3O)CC[C@]3(C)C(=CCC4[C@@]5(C)C[C@@H](O)[C@H](O)C(CO)(CO)C5CC[C@]43C)C2[C@@H]1O (stereo partly drawn),inactive [at 17.3 µM],–
CC1=C2C=C(CO)C(CO)CCC2(C)CCC1=O (stereo not drawn),inactive,–
CC1(CCC(=O)O)C(=O)C=CC23CC4CC(OC4(C)C2O)C13 (stereo not drawn),–,8.84%
CC1(C)O[C@]23C[C@H]1C[C@H](OC(=O)c1ccoc1)[C@]2(C)[C@@H](OC(=O)c1ccoc1)CCC3(C)O (stereo partly drawn),–,1.91% [at 17.3 µM]
C=C1C(=O)OC2/C=C(\C)CC/C=C(\C(=O)O)CC/C=C(\C)CCC12 (stereo not drawn),–,1.34%
COC(=O)c1cc(CN2CCN(C(=N)N)CC2)cc(C(=O)N2CCN(C(=O)c3ccc(C(=N)N)cc3)CC2)c1,inactive,–
CCOc1ccc(C(Nc2ccccn2)c2ccc3ccc(C)nc3c2O)cc1C (stereo not drawn),–,3.67%
